One experiment addresses Albumin (Bos taurus) (UniProt P02769). Put plainly: bovine serum albumin binders on microarray, profiling panel, artefact control for SMM control protein annotation, biochemical, small-molecule microarray, Alexa647 label, 635/667 nm fluorescence (AID 1118).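 Further: score merges 667 nm emission intensity and signal-to-noise per printed compound spot.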 Particulars: BSA-A647 binding, fluorescence 635 nm, higher = more signal.
Experiment [1] can be described thus: small-molecule microarray binders of probe aXIP, primary screen, biochemical, NeuroSMM set, 635/667 nm fluorescence (AID 1119).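 Further: probe is the protein aXip251-270 applied at 1 µg/mL to compound-printed slides; binding of probe to printed compounds measured as 667 nm fluorescence plus signal to noise.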 Particulars: higher = more signal, called active from +8 up or from −8 down.
Experiment [2] is described as follows: small-molecule binders of probe aNOTCH3, primary screen, biochemical, small-molecule microarray, 635/667 nm fluorescence (AID 1120).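 Further: probe is a biotin-tagged antibody raised against NOTCH3 rather than NOTCH3 protein; score merges spot fluorescence near 667 nm with spot signal to noise.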 Particulars: higher = more signal.
Experiment [3] can be described thus: small-molecule binders of probe aNOTCH2, primary screen, biochemical, small-molecule microarray, 635/667 nm fluorescence (AID 1121).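 Further: score merges feature fluorescence read at 667 nm with its signal to noise.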 Particulars: higher = more signal.
For experiment [4], the target named is Carbonic anhydrase 2 (Homo sapiens) (UniProt P00918). Briefly: CAII small-molecule binders, profiling panel, biochemical, small-molecule microarray, Alexa647-labelled CAII (AID 1122). Particulars: CAII-A647 binding fluorescence, higher = more signal.
Experiment [5] in a line: COS7 lysate on small-molecule microarray, probe aHis, 635 nm (AID 1123).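 Further: z-score combines 667nm fluorescence intensity with signal-to-noise per printed compound spot.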 As to conditions: COS7 cell lysate, fluorescence, higher = more signal.
Experiment [6] in a line: compound binding in COS7 lysate, probe aLAP1, primary screen, cell lysate, small-molecule microarray (AID 1124).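 Further: lysate comes from COS7 cells expressing LAP1 and is applied at 0.3 µg/mL; score merges spot fluorescence near 667 nm with signal-to-noise over triplicate slides.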 Particulars: probe aLAP1, fluorescence, higher = more signal.
The test system of the next experiment is Sam68 (KHDRBS1). Briefly: Sam68 small-molecule binders, primary screen, biochemical, small-molecule microarray, 635 nm fluorescence (AID 1125).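 Further: score merges 667 nm channel intensity with signal to noise over triplicate slides.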 Particulars: small-molecule microarray binding, higher = more signal.
Experiment [7] relates to Chordin-like protein 2 (CHRDL2). Put plainly: CHRDL2 small-molecule binders, primary screen, biochemical, small-molecule microarray, 635 nm fluorescence (AID 1126).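 Further: printed compound slides probed with Chrdl2 protein at 4 µg/mL for 1 h at 4 C; score merges 667 nm emission intensity with signal to noise over three replicate slides.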 Particulars: small-molecule microarray binding, fluorescence 635 nm; higher = more signal.
Experiment [8] has as its target Concanavalin-A (Canavalia ensiformis) (UniProt P02866). Briefly: ConA small-molecule binders, primary screen, artefact control for SMM control protein annotation, biochemical, small-molecule microarray, Alexa647 label, 635 nm (AID 1127).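 Further: z combines 667 nm emission intensity with signal-to-noise across three replicate slides.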 Particulars: ConA-A647 binding fluorescence, higher = more signal.
The nature of experiment [9]: anti-His antibody binders, primary screen, artefact control for SMM control protein annotation, biochemical, small-molecule microarray, 635 nm fluorescence (AID 1128).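 Further: score merges feature fluorescence with signal-to-noise for each printed compound spot.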 Particulars: anti-His Alexa647 antibody binding, higher = more signal.
Experiment [10] concerns Human papillomavirus type 1a E7 protein (residues 1-88). Briefly: HPV1a E7 small-molecule binders, primary screen, biochemical, small-molecule microarray, residues 1-88, 635 nm (AID 1129). Particulars: small-molecule microarray binding, fluorescence 635 nm; higher = more signal.
In experiment [11] the target is Focal adhesion kinase 1 (Homo sapiens) (UniProt Q05397). Put plainly: small-molecule microarray binders of FAK, primary screen, biochemical, 635/667 nm fluorescence, BSA, DTT (AID 1130).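 Further: composite of spot emission at 667 nm and signal to noise over triplicate slides.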 As to conditions: PTK2 binding, 635 nm fluorescence, higher = more signal.
Sequence of Focal adhesion kinase 1 (Homo sapiens) (Q05397 whole entry, looked up): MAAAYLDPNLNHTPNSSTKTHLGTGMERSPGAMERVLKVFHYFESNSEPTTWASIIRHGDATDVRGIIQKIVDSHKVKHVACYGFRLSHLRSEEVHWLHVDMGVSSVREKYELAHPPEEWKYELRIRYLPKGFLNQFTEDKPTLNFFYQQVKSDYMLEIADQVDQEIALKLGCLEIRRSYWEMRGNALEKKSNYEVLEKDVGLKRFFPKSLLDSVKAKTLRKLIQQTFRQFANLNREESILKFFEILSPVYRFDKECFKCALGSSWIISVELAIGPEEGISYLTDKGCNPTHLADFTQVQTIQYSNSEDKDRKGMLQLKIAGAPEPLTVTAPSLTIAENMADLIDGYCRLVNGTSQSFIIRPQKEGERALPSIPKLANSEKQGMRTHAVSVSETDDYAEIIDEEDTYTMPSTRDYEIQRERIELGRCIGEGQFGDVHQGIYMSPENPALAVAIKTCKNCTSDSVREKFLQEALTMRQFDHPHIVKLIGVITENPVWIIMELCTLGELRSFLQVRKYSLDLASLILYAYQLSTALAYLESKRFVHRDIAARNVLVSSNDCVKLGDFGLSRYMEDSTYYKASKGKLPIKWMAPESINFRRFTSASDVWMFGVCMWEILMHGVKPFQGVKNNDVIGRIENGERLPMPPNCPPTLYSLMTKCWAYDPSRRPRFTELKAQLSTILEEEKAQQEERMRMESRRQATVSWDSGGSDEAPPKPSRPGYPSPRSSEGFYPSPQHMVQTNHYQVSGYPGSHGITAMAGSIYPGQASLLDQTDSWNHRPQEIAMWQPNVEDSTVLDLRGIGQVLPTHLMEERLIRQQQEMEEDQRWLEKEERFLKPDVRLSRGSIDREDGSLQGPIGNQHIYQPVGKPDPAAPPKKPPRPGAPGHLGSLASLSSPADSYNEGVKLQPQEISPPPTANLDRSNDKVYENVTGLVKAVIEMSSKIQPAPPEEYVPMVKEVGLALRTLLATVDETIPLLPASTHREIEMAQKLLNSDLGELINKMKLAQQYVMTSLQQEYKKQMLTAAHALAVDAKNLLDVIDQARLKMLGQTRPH
Experiment [12] has as its system Fibrinogen (Alexa647-labelled). Put plainly: fibrinogen binders on compound microarrays, profiling panel, artefact control for SMM control-protein annotation, biochemical, small-molecule microarray, 635/667 nm fluorescence (AID 1131).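 Further: z-score merges 667 nm fluorescence with per-spot signal-to-noise over triplicate slides.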 As to conditions: fibrinogen-A647 binding fluorescence, higher = more signal.
Experiment [13] deals with Follistatin (Homo sapiens) (UniProt P19883). Briefly: follistatin binders on small-molecule microarrays, primary screen, biochemical, small-molecule microarray, 635/667 nm fluorescence (AID 1132). As to conditions: FST binding, 635 nm fluorescence, higher = more signal.
Sequence of Follistatin (Homo sapiens) (P19883 whole entry, looked up): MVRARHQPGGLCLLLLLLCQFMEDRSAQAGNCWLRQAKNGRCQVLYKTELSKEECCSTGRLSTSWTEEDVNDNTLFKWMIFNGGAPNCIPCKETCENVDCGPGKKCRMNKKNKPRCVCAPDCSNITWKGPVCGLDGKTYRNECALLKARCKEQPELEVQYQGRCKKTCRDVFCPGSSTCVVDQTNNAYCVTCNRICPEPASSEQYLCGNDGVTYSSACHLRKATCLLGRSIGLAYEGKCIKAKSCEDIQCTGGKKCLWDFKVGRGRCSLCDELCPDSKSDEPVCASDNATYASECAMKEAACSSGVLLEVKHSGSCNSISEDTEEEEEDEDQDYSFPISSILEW
In experiment [14] the target is Fibroblast growth factor 2 (Homo sapiens) (UniProt P09038). Put plainly: FGF2 binders on small-molecule microarrays, primary screen, biochemical, small-molecule microarray, 635/667 nm fluorescence (AID 1133). As to conditions: small-molecule microarray binding, FGF2, fluorescence 635/667; higher = more signal.
Sequence of Fibroblast growth factor 2 (Homo sapiens) (P09038 whole entry, looked up): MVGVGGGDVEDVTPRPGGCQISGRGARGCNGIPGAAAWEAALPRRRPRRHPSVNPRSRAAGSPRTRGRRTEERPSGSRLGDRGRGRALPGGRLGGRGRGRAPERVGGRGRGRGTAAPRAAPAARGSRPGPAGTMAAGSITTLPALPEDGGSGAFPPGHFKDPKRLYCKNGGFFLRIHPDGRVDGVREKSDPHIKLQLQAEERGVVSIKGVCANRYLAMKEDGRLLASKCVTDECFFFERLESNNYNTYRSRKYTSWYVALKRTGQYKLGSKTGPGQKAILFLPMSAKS
The nature of experiment [15]: mitochondrial membrane potential change in A549 cells, profiling panel, cell-based, JC-1 fluorescence, basal, 24 h, 100 nL (AID 1138).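 Further: A549 lung adenocarcinoma cells under basal conditions with no added stimulus; test concentration not given here.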 As to conditions: higher = more signal.
In a further experiment the test system is Lefty1. Briefly: Lefty1 binders on small-molecule microarrays, primary screen, biochemical, small-molecule microarray, 635/667 nm fluorescence (AID 1139). Particulars: small-molecule microarray binding, fluorescence 635/667; higher = more signal.
Experiment [16] concerns wheat germ agglutinin (Triticum aestivum), Alexa647-labelled. Put plainly: wheat germ agglutinin binders on compound microarrays, profiling panel, artefact control for SMM control-protein annotation, biochemical, small-molecule microarray, 635/667 nm fluorescence (AID 1140).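 Further: score merges 667 nm feature emission with signal to noise over triplicate slides.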 Particulars: WGA-A647 binding, 635 nm fluorescence, higher = more signal.
The target of experiment [17] is Luciferin 4-monooxygenase (Photinus pyralis) (UniProt P08659). Briefly: firefly luciferase enzyme inhibitors, primary screen, biochemical, luminescence, purified enzyme, 2006 set (AID 1141).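 Further: cell-free assay with purified firefly luciferase at 100 ng per well in PBS; test concentration not given here.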 Particulars: SteadyGlo luminescence, 30 min, higher = more signal, called active from +8 up or from −8 down.
Sequence of Luciferin 4-monooxygenase (Photinus pyralis) (P08659 whole entry, looked up): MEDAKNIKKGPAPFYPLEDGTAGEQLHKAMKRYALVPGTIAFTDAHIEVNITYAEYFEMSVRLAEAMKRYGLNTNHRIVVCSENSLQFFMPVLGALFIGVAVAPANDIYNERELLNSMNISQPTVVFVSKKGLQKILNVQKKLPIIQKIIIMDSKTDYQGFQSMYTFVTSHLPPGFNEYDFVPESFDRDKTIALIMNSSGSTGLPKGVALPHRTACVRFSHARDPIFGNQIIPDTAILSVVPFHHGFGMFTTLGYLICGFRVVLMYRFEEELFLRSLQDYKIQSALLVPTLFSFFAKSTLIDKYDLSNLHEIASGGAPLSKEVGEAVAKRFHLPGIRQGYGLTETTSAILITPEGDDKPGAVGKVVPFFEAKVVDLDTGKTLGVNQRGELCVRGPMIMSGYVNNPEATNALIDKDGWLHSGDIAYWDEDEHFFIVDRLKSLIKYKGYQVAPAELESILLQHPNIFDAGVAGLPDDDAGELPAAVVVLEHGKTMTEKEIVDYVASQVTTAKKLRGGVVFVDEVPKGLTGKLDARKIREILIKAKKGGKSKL

Active and inactive are the calls of the source.

Sequence of Concanavalin-A (Canavalia ensiformis) (P02866 whole entry, looked up): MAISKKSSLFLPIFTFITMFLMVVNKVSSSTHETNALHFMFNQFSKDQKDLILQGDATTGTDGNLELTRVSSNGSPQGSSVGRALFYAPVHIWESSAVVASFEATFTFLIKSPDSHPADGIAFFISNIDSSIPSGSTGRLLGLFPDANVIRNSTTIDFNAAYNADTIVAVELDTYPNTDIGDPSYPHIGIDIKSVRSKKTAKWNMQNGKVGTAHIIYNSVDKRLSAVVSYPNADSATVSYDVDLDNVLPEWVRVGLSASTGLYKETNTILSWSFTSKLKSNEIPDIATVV
Sequence of Albumin (Bos taurus) (P02769 whole entry, looked up): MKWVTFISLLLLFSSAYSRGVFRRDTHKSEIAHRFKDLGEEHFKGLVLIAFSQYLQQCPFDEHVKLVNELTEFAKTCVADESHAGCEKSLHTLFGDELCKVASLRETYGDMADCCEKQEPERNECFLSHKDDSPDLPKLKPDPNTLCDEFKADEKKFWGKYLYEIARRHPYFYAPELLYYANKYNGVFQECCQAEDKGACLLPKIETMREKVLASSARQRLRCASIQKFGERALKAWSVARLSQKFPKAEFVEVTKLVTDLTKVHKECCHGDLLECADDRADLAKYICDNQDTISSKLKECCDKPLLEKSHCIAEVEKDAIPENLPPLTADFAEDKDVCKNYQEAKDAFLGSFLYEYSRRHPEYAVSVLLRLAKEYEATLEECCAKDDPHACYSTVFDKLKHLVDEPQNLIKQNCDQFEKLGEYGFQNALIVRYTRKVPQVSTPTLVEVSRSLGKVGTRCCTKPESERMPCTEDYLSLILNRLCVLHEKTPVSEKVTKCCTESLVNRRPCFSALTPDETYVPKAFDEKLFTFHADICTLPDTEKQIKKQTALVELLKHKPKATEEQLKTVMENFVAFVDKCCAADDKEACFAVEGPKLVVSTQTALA

For the compound `Cc1ccc(S[C@]2(C(=O)O)CC(=O)N(Cc3cc(C(F)(F)F)cc(C(F)(F)F)c3)[C@@H]2c2ccc(CO)cc2I)cc1`, the composite z-score was 0.372 with Albumin (Bos taurus); -0.243 in experiment [2]; -0.154 in experiment [3]; 0.0858 in experiment [4]; 0.0199 in experiment [5]; -0.439 in [6]. For the same compound, the composite z-score in the experiment on Sam68 (KHDRBS1) was 0.456; in [7], -1.02; in experiment [8] it was 0.226; in [9], -0.339; in [10] it was -0.664; in experiment [11], 0.0035. Further, the composite z-score in [12] is -1.56; in [13] it was -0.251; in experiment [14], -0.325; with Lefty1, -0.89; in experiment [16] it was -1.09. Moreover, the composite Z-score in experiment [1] was 1.54 (inactive). Also, the z-score is -0.603 in experiment [15] and -1.3 (inactive) in [17].
For `CCCC/C=C/[C@H]([C@@H](O)Cc1ccccc1)N(CC#Cc1ccccc1)Cc1ccccc1Br`, the composite z-score was -0.861 with Albumin (Bos taurus); -0.346 in experiment [2]; -0.171 in experiment [3]; -0.382 in experiment [4]; 0.0748 in experiment [5]; 0.006 in experiment [6]. Also, the composite z-score in the experiment with Sam68 (KHDRBS1) is -0.61; in experiment [7] it was -1.64; in experiment [8], -0.89; in [9], 0.0428; in experiment [10], -0.462; in experiment [11], -0.219. Moreover, the composite z-score in [12] was -0.986; in experiment [13] it was -1.59; in experiment [14], -1.37; with Lefty1 it was -1.84; in experiment [16], -0.788. Besides, the composite Z-score in experiment [1] was 0.911 (inactive). Moreover, the figures for the z-score in experiment [15] and in experiment [17] were 1.03 and -1.12 (inactive), respectively.
Take `Cc1ccc(N2C(=O)c3ccccc3[C@](C)(C(=O)O)[C@@H]2c2ccc(CO)cc2)nc1`: the composite z-score was -1.29 in the experiment with Albumin (Bos taurus); -0.414 in experiment [2]; -0.228 in experiment [3]; 0.289 in experiment [4]; -0.471 in [5]; 0.067 in [6]. The composite z-score is -1.17 in the experiment with Sam68 (KHDRBS1); -1.77 in experiment [7]; -1.14 in experiment [8]; -0.763 in experiment [9]; -0.914 in [10]; -0.594 in experiment [11]. The composite z-score is -0.912 in experiment [12]; -1.04 in experiment [13]; -1.12 in experiment [14]; -1.28 in the experiment with Lefty1; -0.576 in experiment [16]. The composite Z-score in experiment [1] is -0.313 (inactive). The z-score in [15] is 1.08; in [17] it was -1.46 (inactive).
As to `CC(=O)Nc1ccc([C@H]2[C@H](C)CC[C@H]3C(=O)N4[C@@H](CC[C@@H](C)[C@@H]4c4ccc(NC(C)=O)cc4)C(=O)N32)cc1`, the composite z-score with Albumin (Bos taurus) was 0.626; in experiment [2], -0.0699; in experiment [3] it was -0.195; in experiment [4], 0.634; in experiment [5] it was 1.24; in [6], 0.264. The composite z-score with Sam68 (KHDRBS1) is 1.31; in experiment [7], 0.378; in experiment [8] it was 1.12; in experiment [9], 2.46; in experiment [10], 1.16; in [11] it was 0.558. Besides, the composite z-score in experiment [12] stood at 0.798; in [13] it was 1.19; in [14], 1.25; with Lefty1, 1.54; in experiment [16], 0.994. In addition, the composite Z-score in [1] was -0.222 (inactive). The z-score is 0.673 in experiment [15] and -0.765 (inactive) in experiment [17].
For the compound `C=CCN(C(=O)C1N(c2ccc(CCO)cc2)C(=O)C2C(C(=O)O)C3C=CC21O3)C(C)(C)C` (stereo not given), the composite z-score was -1.21 in the experiment with Albumin (Bos taurus); -0.549 in experiment [2]; -0.171 in experiment [3]; 0.971 in experiment [4]; 1.42 in [5]; -0.262 in [6]. Further, the composite z-score with Sam68 (KHDRBS1) was -1.24; in [7], -4.23; in [8] it was -3.08; in experiment [9] it was -1.51; in [10] it was -0.55; in experiment [11], -0.612. Moreover, the composite z-score in experiment [12] is -1.4; in experiment [13], -2.8; in experiment [14] it was -2.13; in the experiment with Lefty1, -3.43; in experiment [16], -2.09. Further, the composite Z-score in [1] was -0.12 (inactive). Also, the z-score was -0.112 in [15] and -0.163 (inactive) in [17].
